# Measurements published in the supplement of paper PMC7156485.
# ± gives the standard deviation of the averaged measurements.
# Tested on: HCC1569
# Assay: cell number relative to DMSO (% of DMSO); higher = more cells (less growth inhibition / toxicity)
# Details: concentration: 10 µM; 24 h
# How it was run: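 Cells were seeded at 800 per well in 384-well plates with RPMI containing 10% FBS; both HCC1569 and TDF lines were used. Compounds were added at 10 µM for 24 h at 37 °C, in triplicate, before fixation in 3.7% formaldehyde and staining with a rabbit anti-H1.0 antibody, an AlexaFluor 647 secondary and DAPI. H1.0 nuclear intensity or cell number is reported as percent of the plate control using the median of replicates, and HCC1569 values were smoothed for positional effects.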
# 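Also: TDF denotes transformed human dermal fibroblasts of mesenchymal origin.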
row,SMILES,cell number
1,O=C(/C=C/c1cccnc1)NCCCCC1CCN(C(=O)c2ccccc2)CC1,106
2,CCC12CCCN3CCc4c(n(c5ccccc45)C(O)(C(=O)OC)C1)C32 (configuration not stated) [Vincamine],101
3,CC(C)NCC(O)COc1cccc2ccccc12 (stereo not drawn) [Propranolol S(-)],102
4,CCCCCCCCCCCCCCCC(O)C(CO)NC(C)=O (configuration not stated) [C2 Dihydroceramide],104
5,CCOC(=O)Oc1c(OC)cc(C(=O)OC2CC3CN4CCc5c([nH]c6cc(OC)ccc56)C4CC3C(C(=O)OC)C2OC)cc1OC (configuration not stated) [Syrosingopine],94.7
6,COc1ccc(CC[C@H]2CCC[C@@H](CCc3ccc(OC)cc3)N2C[C@@H](O)CO)cc1.Cl,101
7,CCCn1cnc2c1c(=O)n(CCCCC(C)=O)c(=O)n2C [Propentofylline],104
8,Cl.Cl.N=C(N)c1ccc(N)cc1 [4-Aminobenzamidine dihydrochloride],99.9
9,CN1C(C)(C)CCCC1(C)C.O=C(O)C(O)C(O)C(=O)O [Pempidine tartrate],105
10,CC#N.Nc1nc(Nc2ccc(S(N)(=O)=O)cc2)nn1C(=O)c1c(F)cccc1F [Aurora Kinase/Cdk Inhibitor],62
11,COC(=O)CCc1ccc(OCC(O)CNC(C)C)cc1 (configuration not stated) [Esmolol],100
12,O=C(O)/C=C/c1ccc(O)c(O)c1 [Caffeic acid],98.5 ± 1.5
13,OCc1cc(C(O)CNCCCCCCOCCCCc2ccccc2)ccc1O (configuration not stated) [Salmeterol],90.4
14,O=C1CCC(N2C(=O)c3ccccc3C2=O)C(=O)N1 (racemic),103
15,COc1cccc(/C=N/CC/N=C/c2cccc(OC)c2[O-])c1[O-].[Cl-].[Mn+2],99.1
16,CC(C)CC(NC(=O)C(O)C(N)Cc1ccccc1)C(=O)O.Cl (configuration not stated) [Bestatin hydrochloride],101
17,OCC1OC(Oc2ccc(O)cc2)C(O)C(O)C1O (configuration not stated) [Arbutin],99.6
18,CC[N+](C)(C)Cc1ccccc1Br.Cc1ccc(S(=O)(=O)[O-])cc1 [Bretylium tosylate],83.4
19,CCNC(=O)C1OC(n2cnc3c(NCc4ccccc4)ncnc32)C(O)C1O (configuration not stated) [N6-Benzyl-5'-N-ethylcarboxamidoadenosine],77

row,SMILES,cell number
1,Cl.NC(N)=NC(=O)Cc1c(Cl)cccc1Cl [Guanfacine.HCl],101
2,CCCn1c(=O)c2[nH]c(-c3ccc(OCC(=O)NCCN)cc3)nc2n(CCC)c1=O [Xanthine amine congener],97.6
3,CCCCCC=CCC=CCC=CCC=CCCCCCC(=O)O [Adrenic acid (22:4 n-6)],99
4,"CCCCCCCCCCCC=CC(C)(C)C=CCCCC(=O)O [7,7-Dimethyl-(5Z,8Z)-eicosadienoic acid]",102
5,CC(C)n1c(C=CC(O)CC(O)CC(=O)O)c(-c2ccc(F)cc2)c2ccccc21 (configuration not stated) [Fluvastatin],96.3
6,CCN(CC)C(=O)C(C#N)=Cc1cc(O)c(O)c([N+](=O)[O-])c1 [Entacapone],98.2
7,NC(=O)c1ncn(C2OC(CO)C(O)C2O)c1O (configuration not stated) [Mizoribine],101
8,CCCCCC=CCC=CCCCCCCCC(=O)NCC(=O)O [N-Linoleoylglycine],105
9,CCOc1cc2ncnc(Nc3cccc(Br)c3)c2cc1OCC [Compound 56],76.2
10,OC1c2ccccc2N=C2CCCN21 (configuration not stated) [Peganole],95
11,O=C(CCCN1CCC(O)(c2cccc(C(F)(F)F)c2)CC1)c1ccc(F)cc1 [Trifluperidol],100
12,Cc1nc2cc3nc(-c4cccs4)cnc3cc2n1C,106
13,O=C([O-])C=CC(O)c1ccc(Cl)cc1.[Na+] (configuration not stated),105
14,CCCCCCCCCC(=O)NC(CN1CCOCC1)C(O)c1ccccc1 (racemic),99.8
15,CC12C=CC(=O)C=C1CCC1C2C(=O)CC2(C)C1CCC2(O)C(=O)CO (configuration not stated) [Prednisone],101
16,O=C1NC(=O)C(=Cc2ccc3c(c2)OC(F)(F)O3)S1 [PI 3-KbInhibitor II],100
17,CCCCN1CCCC[C@H]1C(=O)Nc1c(C)cccc1C.Cl,104
18,Cc1c(C)c2c(c(C)c1O)CCC(C)(C(=O)O)O2 (configuration not stated) [Trolox],101
